# Experiments:
# Assay in all cases: PBM binding z-score (relative to random genomic background probes); higher = stronger binding; sequences stand for … in GC…GCGATTGACAGCGTAGAATGAAGG
# [1] = system: RARb homodimer (NR concentration 270 nM)
# In short: (§1)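 Binding buffer was PBS pH 7.4 with 2% milk, 0.02% Triton X-100, 1 mM DTT, 0.2 mg/mL BSA and 0.4 mg/ml salmon testes DNA. In it, ligand-free nuclear receptor dimers were incubated 1 h on custom Agilent 4×180K protein-binding microarrays carrying double-stranded probes. Antibodies against each partner (one per run) detected binding, and z-scores were calculated against random background probes after regression normalization of scanned fluorescence.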
# [2] = system: RARg:RXRa (NR concentration 270 nM, RXRa partner concentration 90 nM)
# In short: as §1
# [3] = system: RARg homodimer (NR concentration 270 nM)
# In short: as §1
# [4] = system: RXRa DBDmut IVT, anti-RXR (DBD mutation: RXRa K156A/R161A, NR concentration 90 nM)
# In short: as §1
# [5] = system: RXRa homodimer (NR concentration 180 nM)
# In short: as §1
# [6] = system: THRa:RXRa (NR concentration 90 nM, RXRa partner concentration 90 nM)
# In short: as §1
# [7] = system: THRa homodimer (NR concentration 90 nM)
# In short: as §1
# [8] = system: VDR homodimer (NR concentration 270 nM)
# In short: as §1
Sequence,PBM binding z-score [1],PBM binding z-score [2],PBM binding z-score [3],PBM binding z-score [4],PBM binding z-score [5],PBM binding z-score [6],PBM binding z-score [7],PBM binding z-score [8]
GGAACGAGGGCAAGTTGAGAGCAGAGTTTGATGG,1.58,1.77,2.21,2.26,0.94,1.45,0.0177,1.66
TCTTGTAGATCAGCAAGTTAAGAAAGCTGGCCAA,-0.5,-0.41,-0.827,0.54,-0.136,-0.47,-1.04,-0.456
TCTAGTTGGTCCCGGAGGTCACACACGACGGGTA,3.79,3.99,3.7,0.937,4.39,3.59,3.02,2.67
TCTGCTAGGTCAACGATGGTCGGCTAATCTGCTA,3.13,3.75,5.24,0.92,2.64,2.7,0.478,-0.232
CGAACGAGGGCATGAGTTGATAGAAAATGCCGAT,0.815,1.29,1.56,2.47,0.995,1.28,-0.093,1.74
TAGCCTAGGTCATTGGGCCAGTATGGTACGCATC,2.8,3.75,3.81,1.46,2.73,2.81,0.583,0.715
CCGAGTAGGTTATGGGGCACTCAGGCAACGGTGA,0.946,0.475,0.553,-0.264,0.805,0.385,0.0948,0.0125
ATCGAAAGGTCGACGAGGGGAGTATACACCGTTT,2.53,4.16,4.01,1.29,4.27,2.18,-0.0563,0.446
TAGCCTAGTTCATGGGCCAGTATACCACGCGAAC,1.05,0.816,0.746,1.37,0.734,0.187,0.00574,1.42
ACTATTAGTTGACTTTGGGCAACCGATACGACGC,0.274,0.43,0.635,0.79,0.476,0.55,0.0342,0.298
CTCGAAAGGTCGGTTCAGGTGAGTATACGGATAA,2.52,2.64,2.62,1.52,2.23,5.09,1.1,2.34
AGAATGAGGTTATACGTCGATCAGGGAAGAAAGT,0.644,1.73,0.993,1.69,2.07,2.01,0.495,0.866
ACAGACAGGTGAGTGAAGGTAACTCAACTGGACG,0.036,0.211,0.661,-0.368,0.324,1.75,-0.422,-0.644
CAAACTAGGACACCGGAAGGTCAAAGTCCGCATG,4.14,4.12,3.83,0.721,3.58,3.71,2.1,2.92
AGTCCAAGTTCATCTAGGTAACGTAAGATATGCT,2.25,2.91,3.37,4.78,2.26,2.76,0.459,5.97
CCTACTGAGCCAAGGTCATTGATCAGTCAAAGCA,3.43,3.7,3.17,2.2,3.23,3.52,2.49,3.65
AATACAGGATCATCGTAGGCCAGAGTACGCACAG,0.484,0.381,0.569,0.155,0.54,1.59,-0.259,0.692
CCGACTGGGGCATAAGGTTGCCATAAGCCAGCCC,0.294,0.249,0.278,-0.617,-0.0266,0.276,-0.00565,-0.0503
CCTTACGGTTCACGAGGTTATAGCACGACGAGCG,2,2.73,1.5,3.15,4.01,2.8,1.26,3.82

Sequence,PBM binding z-score [1],PBM binding z-score [2],PBM binding z-score [3],PBM binding z-score [4],PBM binding z-score [5],PBM binding z-score [6],PBM binding z-score [7],PBM binding z-score [8]
CCTACGGGGCCATTCAGAGGTCATTGATCATATG,4.27,6.22,3.77,2.13,4.07,3.72,1.77,4.91
CGAACGAGGGAATGAGTTGATAGCAAATGCCGAT,-0.933,-0.383,0.11,-0.064,-0.465,-0.489,-0.692,0.188
CCTAATTGGTCAGGAGGTCACACACCGGATATGA,4.46,4.97,4.47,1.33,4.88,3.69,2.45,2.62
CCTCGGAGGACAACAGGAGGTCAGACCTGCCAGA,3.55,3.39,3.43,0.289,1.93,2.83,1.02,1.25
CCTACTGGGCCAAATGTCATTGATTCCAATGCTC,0.556,0.265,0.594,0.342,0.124,-0.237,-0.347,-0.651
TCTATTAGTTGAGGGGCAACCGACGAGTCCGTTT,0.835,0.29,0.252,1.83,0.746,0.432,0.237,1.19
TAGCATAGGTCATTCAGGGGCCAGTATAGAAAGC,3.72,7.38,5.09,1.83,5.02,3.87,-0.317,0.876
ATCTCCAGGTAACCAAGTTCAGTGAATGCCGAAC,1.58,0.664,0.86,1.06,0.486,1.96,1.31,3.04
CCTAGCAGGCCAGGGTCACACAAGCATTTCGCTT,2.98,3.72,2.62,0.238,4.27,3.45,1.54,1.18
TCTTGTAGATCAATAGAGGTTAAGAAAGTGCGCT,1.1,0.791,0.296,0.705,1.28,2.07,-0.31,0.3
GCGCGGAGGACAAGGTCAGAGCTTTGTCCGTAGA,2.99,3.09,3.32,0.639,2.43,2.89,1.33,0.885
ATATGTAGGTTAGCAGGGGTCATTCAGACTAGGC,4.08,5.19,3.61,1.99,6.36,4.61,1.78,5.34
GCATATAGGTAATACAAGTTGAAAGTCCGATTGT,0.185,0.232,0.481,0.331,0.404,1.76,-0.418,0.193
CCTACTGGGGCAAAGGTTACCATACTCAGTACGA,2.27,3.72,1.99,0.241,3.86,1.85,-0.303,0.381
TCTAGCTGGCCAGAGGGTCACTCAAGAGGTACGG,2.27,2.07,1.43,-0.123,2.18,1.48,-0.56,0.32
ATCACTAGGTAAAAGTTCAGTGAATCCCGAGGAT,2.5,2.11,1.85,0.717,1.85,1.32,0.468,1.8
ACTATTAGTTGAGACGAGTGCAACCGATAGGTTG,-0.322,0.00696,0.277,0.58,0.199,0.501,-0.775,1.49
TGAATGAGGTTAAAGATCAGAGAACGTGGCGTCG,0.55,2.23,1.36,1.15,3.86,2.28,0.132,0.373
CAAACTATGTCAAGGTCAAAGTCGGTTTGTGCCA,4.39,4.59,4.75,2.54,4.98,4.03,3.78,4.25

Sequence,PBM binding z-score [1],PBM binding z-score [2],PBM binding z-score [3],PBM binding z-score [4],PBM binding z-score [5],PBM binding z-score [6],PBM binding z-score [7],PBM binding z-score [8]
CCTAATGGGCCAAGGTCATTGATCAGTCAAAGCA,3.46,3.94,3.82,1.91,3.73,3.4,2.52,3.34
ATCTCTAGGTAAGACTCAGTTCACTGAAGAACGC,0.746,0.678,0.541,0.822,0.497,1.29,0.792,2.32
AGAATGAAGTTATACGTAGATCAGGGAAGAAAGT,-0.451,0.0716,0.29,-0.796,-0.0486,-0.563,-0.66,-0.183
ACTATTAGTTGAGACGAGGGCAACCGTTAGGTTG,1.22,0.448,0.848,0.599,0.373,2.62,0.14,0.969
TCTGCTAGGTCAAAGATGGTCAGCTAATCTGCTA,3.04,3.65,4.3,1.31,2.65,3.05,0.196,-0.234
CCGACTGGGGCAGAGGTTACCATACTCAGTACGA,1.64,1.81,1.16,0.0849,2.24,1.14,0.0259,0.131
GCGACTGGGGCTTCAGCAGGTTACCATAACTTAA,0.521,-0.404,-0.463,-0.297,0.00147,0.733,-0.0641,-0.284
ATCTCTAGGTAACTAGTTCAGTGAAAGAGAGGAC,0.47,0.193,0.685,-0.215,0.0901,0.996,0.507,0.877
TTACCAAGGTGAAGGTCGATGATCCCTCTGTAGA,1.64,1.22,1.39,-0.217,1.4,2.05,0.572,0.0587
GTACCAAGGTGAATCGGTCGTTGATGAGTAGGCG,1.27,1.17,1.01,-0.343,0.482,1.49,0.486,-0.443
GCGACTGGGGCAAAGCAGGATACCATAAGGTTGG,0.194,0.19,0.556,-0.369,0.0149,2.27,-0.419,-0.417
ATACCAAGGTGATCGTGAGATCGTTGATACTAAC,0.108,0.309,0.133,0.00637,0.0742,0.704,0.421,0.0841
TCTGATAGGTCAACGATGGTCAGCTAATCTGCTA,3.94,5.15,5.89,1.21,4.73,3.1,-0.296,-0.032
GGAACGAGGGCATTCGAGTTGATAACATGGCGAT,0.66,1.41,1.74,3.17,1.08,3.37,-0.138,3.48
GCAGCTAGGTCAACTGATGGTCAGCTAAAGCTCG,3.08,5.02,5.33,0.798,2.52,2.6,0.305,-0.435
CCTACTTGGTCAAGGTCACACACGCTATAGGTAC,4.57,4.56,4.86,2.17,4.71,4.06,4.41,3.28
CCAACTAGGTCATCCAGGACAGTGAATACATTGA,3.44,3.88,4.83,2.49,2.77,3.79,2.61,2.63
GCATATAGGTAATACAATGTGAAAGTCCGATTGT,-0.3,0.415,0.478,0.58,0.305,0.425,-0.105,0.523
CCTCGGAGGAGAGAAGGTCAGAGCTGTCCGCTTT,2.71,1.89,1.69,-0.424,1.89,1.59,-0.246,-0.0749
